Compound activity from PubChem BioAssay.
ABCB6 inh MLPCN: blocks the human ABCB6 transporter | AID 602162 | fluorescence ratio to DMSO, % at 10 µM | K562-ABCB6 porphyrin accumulation, flow cytometry, 1 h; active compounds read low | 360,000 compounds, 0.19% hits;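 active = fluorescence ratio to DMSO below 75%, the collection mean minus 3 SD; inconclusive = too few cells collected in the well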;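 also: signal is porphyrin accumulated inside mitochondria; 100% equals median channel fluorescence of DMSO control wells; lower ratio means ABCB6 inhibition with less porphyrin fluorescence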
Target sequence (Q9NP58 whole entry, looked up): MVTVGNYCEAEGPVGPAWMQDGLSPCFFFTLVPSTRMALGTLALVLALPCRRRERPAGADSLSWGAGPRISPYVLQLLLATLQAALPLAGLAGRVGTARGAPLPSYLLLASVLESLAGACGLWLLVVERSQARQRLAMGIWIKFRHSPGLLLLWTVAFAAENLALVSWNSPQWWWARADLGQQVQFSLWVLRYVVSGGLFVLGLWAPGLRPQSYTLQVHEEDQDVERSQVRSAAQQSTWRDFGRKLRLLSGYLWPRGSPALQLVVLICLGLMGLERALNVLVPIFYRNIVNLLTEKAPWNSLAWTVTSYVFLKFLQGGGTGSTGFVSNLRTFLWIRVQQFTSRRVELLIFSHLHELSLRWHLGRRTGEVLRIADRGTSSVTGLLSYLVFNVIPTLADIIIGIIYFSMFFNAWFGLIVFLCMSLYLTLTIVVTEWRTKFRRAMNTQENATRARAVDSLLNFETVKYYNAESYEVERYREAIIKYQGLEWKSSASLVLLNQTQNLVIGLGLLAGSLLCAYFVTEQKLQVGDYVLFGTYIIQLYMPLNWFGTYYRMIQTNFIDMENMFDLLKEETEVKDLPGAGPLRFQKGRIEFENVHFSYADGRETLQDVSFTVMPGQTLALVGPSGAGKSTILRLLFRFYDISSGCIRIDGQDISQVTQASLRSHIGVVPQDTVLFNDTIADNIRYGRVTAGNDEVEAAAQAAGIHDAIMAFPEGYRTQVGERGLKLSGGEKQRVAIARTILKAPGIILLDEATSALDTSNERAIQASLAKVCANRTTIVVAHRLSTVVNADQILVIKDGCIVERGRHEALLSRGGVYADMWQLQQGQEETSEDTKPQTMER
H9c2 protect: modulators protecting cardiomyocytes from myocardial damage; protection from H2O2 cell death, % at 20 µM; 360,000 compounds, 0.63% hits; H9c2 cardiomyocytes, H2O2 injury protection, ATPLite, 2 h;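 active = compounds giving at least 50% protection of heart cells from peroxide-induced death in the single-dose screen, raw or plate-pattern-corrected value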;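 also: 0% = DMSO wells with peroxide and 100% = DMSO wells without peroxide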
Myeloid diff 2: compounds promoting myeloid differentiation. ER-HoxA9 myeloid progenitors, lysozyme-GFP differentiation, flow cytometry. calls only at 10 µM. 360,000 compounds, 1% hits. AID 624256;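 active = normalized GFP-positive differentiation at or above the plate's own cutoff, the solvent-only control mean plus 3 SD; inconclusive = no clear call, values can overlap the other calls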;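 also: cells exposed to compound for four days before flow analysis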
MIN6 prolif: MIN6 beta-cell proliferation induction. MIN6 cells proliferation, ATPlite luminescence, 48 h; cells starved in 0.2% serum; 100% = growth in 10% serum. 330,000 compounds, 0.29% hits. proliferation, % at 10 µM;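 active = compounds whose signal lies at least 3.5 SD above the mean of all wells on their plate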;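 also: 0% = DMSO-treated cells in low-serum medium and 100% = 10% serum control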
hiPSC survival: increases survival of single human iPS cells; hiPSC single-cell survival, ATPlite luminescence; 100% = ROCK inhibitor wells, 0% = DMSO; survival enhancement, % at 20 µM; 360,000 compounds, 0.044% hits; in the data active = survival enhancement above about 18%;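 also: cells exposed to compounds for 16 hours before the ATP read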
The depositor's hits bear a star; i = inactive; ? = inconclusive; nt = no result shown; + = active, no number. An excerpt weighted towards active compounds, which were near 2.2% of everything screened.

SMILES | ABCB6 inh MLPCN | H9c2 protect | Myeloid diff 2 | MIN6 prolif | hiPSC survival
CCOc1ccccc1C(=O)NCC(=O)NNC(=O)c1cccs1 | 96.0 | 3.6 | i | -1.3 | 1.2
COc1ccc2c(COC(=O)CNS(=O)(=O)c3ccccc3)cc(=O)oc2c1 | 96.0 | 13.7 | i | 1.5 | 1.4
O=C(CSCc1ccc(Br)cc1)N=Nc1c(O)[nH]c2ccccc12 | 101.0 | 11.7 | i | 8.7* | -0.8
Cc1nn(C)c(N)c1[N+](=O)[O-] | 101.0 | 2.3 | i | 0.3 | -0.5
CCOc1cccc(C=Nc2cc(C)cc(C)c2O)c1O | 105.0 | 93.2* | i | 2.5 | 2.1
NNC(=O)c1ccc(N2CCc3ccccc32)c([N+](=O)[O-])c1 | 96.0 | 14.4 | i | 1.4 | -0.4
O=C(/C=C/c1ccc(F)cc1)Nc1nc2ccccc2[nH]1 | nt | nt | nt | 1.3 | nt
CCn1c2ccc(C)cc2c2nnc(SCCN3CCOCC3)nc21 | 92.0 | 6.1 | i | -1.7 | 0.8
COc1ccc(-c2ccc(C#N)c(OC(=O)c3c(Cl)cccc3Cl)n2)cc1 | 92.0 | -2.6 | i | -3.2 | 0.0
COc1ccc2occ(C(=O)c3coc4ccc(O)c(CN(C)C)c34)c2c1 | 88.0 | 60.7* | i | -3.9 | 0.9
Cc1nnc(NC(=O)c2ccc3ccccc3n2)s1 | 99.0 | -4.2 | i | 0.8 | -0.5
CCNc1nc(NC(C)C)nc(NS(=O)(=O)c2ccc(N)cc2)n1 | 98.0 | 1.2 | + | -1.6 | 2.3
Cc1ccsc1CN(C)CC(=O)Nc1ccc([N+](=O)[O-])cc1Cl | 90.0 | 5.0 | i | -1.7 | 1.6
Cc1ccc(CO/N=C\Cc2snc(Sc3ncc(C(F)(F)F)cc3Cl)c2C#N)cc1 | 129.0 | -14.3 | + | -6.8 | -0.3
Cc1ccccc1-n1cc(C(=O)c2cc(Cl)ccc2O)cc(C#N)c1=O | 98.0 | -10.4 | i | 0.4 | -1.6
O=C(NC1CCCC(C(F)(F)F)C1)c1ccc([N+](=O)[O-])o1 (centres undefined) | 101.0 | -19.1 | + | -3.7 | -4.6
CN(C)c1ccc(/C=C/c2nc3ccccc3s2)cc1 | 120.0 | -40.2 | + | -5.0 | -5.8
CCOc1ccc(/C=N/NC(=O)C(O)c2ccccc2)c(O)c1 (centres undefined) | 100.0 | 51.7* | nt | -2.6 | -0.3
Cc1ccc(C)c(NC(=O)C(Sc2nncn2C)c2ccccc2)c1 (centres undefined) | 101.0 | -1.8 | i | 0.1 | -3.6
Cc1cc(C)n(C(CC(=O)N2CCc3ccccc3C2)C(=O)O)n1 (centres undefined) | 98.0 | 7.5 | + | -0.6 | -1.9
CCCCN1CCNC[C@@H]1Cc1ccc(O)cc1 | 104.0 | -1.4 | + | -2.5 | -2.1
Cc1ccc2nc(SCc3nc4ccccc4c(=O)[nH]3)[nH]c2c1 | 97.0 | 57.5* | i | -1.0 | -1.5
COc1cc(C(=O)N2CCN(C(=O)c3ccco3)CC2)c([N+](=O)[O-])cc1OC | 103.0 | 8.8 | i | -2.6 | 2.4
Cc1cccc(C(=O)N/N=C2\CS(=O)(=O)N(C)c3ccsc32)c1 | 86.0 | 63.6* | i | -4.0 | -0.3
O=C1/C(=C\c2ccc(Br)o2)SC(=Nc2ccccc2)N1c1ccccc1 | 100.0 | -13.3 | + | -3.1 | -1.6
SMILES | ABCB6 inh MLPCN | H9c2 protect | Myeloid diff 2 | MIN6 prolif | hiPSC survival
O=S1(=O)N=C(N2CCCC2)c2ccccc21 | 95.0 | 4.5 | i | -0.2 | 0.4
CC(=O)c1ccc(NC(=O)C(C)n2c3ccccc3c3nc(=O)cc(C)n32)cc1 (centres undefined) | 114.0 | 5.6 | i | 0.2 | -0.3
COc1ccc(N=C2SCC(=O)N2Cc2ccccc2)cc1 | 101.0 | -6.8 | + | -3.0 | -2.2
Cc1cccc([C@@H]2[C@@H]3C(=O)N(Cc4ccccc4)C(=O)[C@@H]3[C@]3(Cc4ccc(Cl)cc4)C(=O)N(c4ccccc4)C(=O)N23)c1 | 102.0 | -8.2 | i | -6.1 | -0.5
COc1ccc(CC(=O)N(Cc2ccccc2)c2ccccc2)cc1S(=O)(=O)N1CCOCC1 | 96.0 | 69.0* | i | -1.5 | 0.1
COc1cccc(/C=N/NC(=O)c2ccc(-c3ccccc3)cc2)c1O | 100.0 | 29.8 | ? | -3.5 | -1.2
COc1ccc(C(=O)NNC(=O)c2cccc(S(=O)(=O)N3CCOCC3)c2)cc1 | 101.0 | 1.4 | i | -0.8 | 3.1
Cc1cc(NC(=O)C2CCCCC2)nc2c1c(=O)oc1ccccc12 | 94.0 | 101.0* | i | -3.9 | 3.4
Cc1ccc(NC(=O)C2CCN(C(=O)[C@@H]3Cc4ccccc4CN3)CC2)c(C)c1 | 101.0 | 6.4 | i | 0.9 | -0.5
O=C1NC[C@H](c2ccccc2)OC(=O)[C@H](Cc2ccc(F)cc2)CC/C=C/C[C@@H]1CC(=O)N(CCO)Cc1ccccc1 | 93.0 | 28.1 | + | -5.7 | -0.1
O=C(Nc1nc(-c2ccc(S(=O)(=O)N3CCCC3)cc2)cs1)C1COc2ccccc2O1 (centres undefined) | 93.0 | 66.0* | i | -1.0 | 1.7
CC(=O)c1cccc(OCc2cc(C(=O)N3C[C@H]4CC[C@H]3C4)no2)c1 | 105.0 | -4.3 | + | 1.8 | -0.4
Cc1c(Cl)c([N+](=O)[O-])nn1CC(=O)NCc1ccco1 | 99.0 | -1.1 | i | 3.4 | 0.1
COc1ccc(OC)c(Nc2nc(N)nc(-c3cc4ccccc4o3)n2)c1 | 100.0 | 56.1* | i | -3.7 | -2.3
CC1CCCC(C)N1C(=O)COC(=O)c1n[nH]c(=O)c2ccccc12 (centres undefined) | 91.0 | 53.5* | i | -0.4 | -0.2
O=C(O)c1cccc(S(=O)(=O)Nc2ccccc2C(=O)NCCc2ccccc2)c1 | 100.0 | 4.3 | + | 0.7 | -0.6
Cc1nn(-c2cccc(Cl)c2)nc1C(=O)Nc1cccc(C(=O)NC2CC2)c1 | 98.0 | 31.8 | i | -3.6 | 1.3
O=C(COC(=O)c1ccc(Br)o1)c1ccc(S(=O)(=O)N2CCCCC2)cc1 | 96.0 | 2.6 | i | -3.9 | 0.3
O=C(Nc1ccc(Cn2cccn2)cc1)c1ccc(COc2cccc(Br)c2)cc1 | 91.0 | -2.3 | + | -3.5 | -1.6
CCCCSc1nc(C)cc(SCC(=O)N/N=C/c2cccc(OC)c2O)n1 | 104.0 | 51.5* | i | -4.4 | -0.3
O=C(Nc1nc2ccccc2s1)c1cccc(S(=O)(=O)N2CCc3ccccc32)c1 | 95.0 | -12.4 | i | -6.2 | -0.1
NC(=O)c1cc2ccccc2o/c1=N\NC(=O)c1ccccc1O | 100.0 | 15.2 | i | -5.4 | -0.1
O=C(c1ccoc1)N1CCC2(CC1)Oc1ccc(F)cc1C(=O)C21CC(c2ccc(Cl)cc2)=NO1 (centres undefined) | 99.0 | -2.2 | + | -5.6 | 2.6
Cc1onc(-c2ccccc2Cl)c1C(=O)N1C=CC(C(F)(F)F)=NCC1 | 98.0 | 3.0 | i | 0.8 | 3.8
Cc1nn(-c2ccccc2)nc1C(=O)Nc1cccc(C(=O)NC2CC2)c1 | 85.0 | 61.3* | i | nt | -3.4
Cc1ccc2c(cnn2C(=O)CCC(=O)NCc2cccc(Br)c2)c1 | 101.0 | 7.2 | i | -0.9 | -0.1
O=C(CSc1nc2ccccc2c(=O)[nH]1)c1ccccc1 | 89.0 | 50.7* | i | 1.1 | 1.6
